Results taken from paper PMC4336329 (PLoS ONE, 2015).
The whole screen tested about 310,000 compounds, of which about 14,000 (4.5%) showed an effect of 50% or more. The effect is printed as a negative number. The list comes from a sample in which strong results are over-represented; it also holds similar structures and randomly drawn compounds.

What follows are compounds tested against human ether-à-go-go-related gene (hERG) potassium channel (human, UniProt Q12809) (assay: primary screen, population patch clamp on CHO cells stably expressing hERG; higher = less effect of the substance).
Chain of human ether-à-go-go-related gene (hERG) potassium channel (Q12809 whole entry, looked up): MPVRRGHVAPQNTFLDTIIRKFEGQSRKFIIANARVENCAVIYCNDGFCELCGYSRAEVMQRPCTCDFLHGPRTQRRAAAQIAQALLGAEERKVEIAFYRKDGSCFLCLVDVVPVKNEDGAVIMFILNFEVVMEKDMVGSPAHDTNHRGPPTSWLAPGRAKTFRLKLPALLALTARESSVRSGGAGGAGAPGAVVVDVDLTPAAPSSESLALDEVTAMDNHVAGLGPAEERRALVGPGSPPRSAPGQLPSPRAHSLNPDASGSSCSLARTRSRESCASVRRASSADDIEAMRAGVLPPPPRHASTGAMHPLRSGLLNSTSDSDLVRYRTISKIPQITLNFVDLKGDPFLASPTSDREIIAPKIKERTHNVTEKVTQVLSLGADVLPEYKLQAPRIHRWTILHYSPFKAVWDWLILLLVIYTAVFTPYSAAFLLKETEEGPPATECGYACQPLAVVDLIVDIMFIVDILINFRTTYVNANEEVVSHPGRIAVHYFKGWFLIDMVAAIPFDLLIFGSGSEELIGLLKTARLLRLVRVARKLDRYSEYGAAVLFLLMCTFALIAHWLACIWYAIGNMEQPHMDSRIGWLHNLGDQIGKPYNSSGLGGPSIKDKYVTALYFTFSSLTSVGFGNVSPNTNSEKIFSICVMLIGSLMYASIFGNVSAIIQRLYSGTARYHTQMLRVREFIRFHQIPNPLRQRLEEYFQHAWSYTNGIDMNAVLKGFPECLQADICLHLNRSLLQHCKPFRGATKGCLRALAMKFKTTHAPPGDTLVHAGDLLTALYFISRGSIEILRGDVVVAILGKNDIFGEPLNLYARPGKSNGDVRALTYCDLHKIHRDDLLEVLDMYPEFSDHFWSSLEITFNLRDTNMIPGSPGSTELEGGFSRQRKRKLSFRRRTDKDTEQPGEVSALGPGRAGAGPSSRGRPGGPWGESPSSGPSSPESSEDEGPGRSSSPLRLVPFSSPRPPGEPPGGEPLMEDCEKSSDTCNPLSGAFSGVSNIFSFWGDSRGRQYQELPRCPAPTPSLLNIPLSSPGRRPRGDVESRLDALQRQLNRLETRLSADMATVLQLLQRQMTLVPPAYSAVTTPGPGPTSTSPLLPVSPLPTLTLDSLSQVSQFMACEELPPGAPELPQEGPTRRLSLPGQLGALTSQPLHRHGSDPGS
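Note: peak tail current of the secondary pulse compared with the same well before compound.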

SMILES	hERG current change (%, negative = inhibition) at 10uM [%]
COc1cccc(/C=N/NC(=S)NCCc2ccccc2)c1	10.5
O=C1CN(C(=O)c2ccccc2Br)C(c2ccc(F)cc2)c2cc(F)ccc2N1 (stereo not shown)	-61.6
Cc1cc(C)nc(NC(=O)c2ccc(C)c(C)c2)n1	18
N#C/C(=C\c1cc2c(cc1Br)OCO2)c1ccc(C(=O)O)cc1	13.2
O=C(O)c1cccc(NC(=O)c2cn(-c3ccccc3)nc2-c2ccc([N+](=O)[O-])cc2)c1	19.5
Cc1ccc(N2C(=O)C3C4CC(=O)C(c5ccccc54)C3C2=O)cc1 (stereo not shown)	2.69
COc1cc(NC(=O)CSc2nnnn2-c2ccccc2)cc(OC)c1OC	-0.308
Nc1cc2ccccc2oc1=O	8.37
C/C(=N\NC(=O)COc1ccc(C(C)(C)C)cc1)c1ccc(N2CCOCC2)cc1	5.99
CCOC(=O)c1cn2nc(Oc3ccc(C)cc3)ccc2n1	1.97
COc1ccc(Nc2c3c(nc4ccccc24)CCC3)cc1.Cl	-70.9
Cc1cc(C)c(NC(=O)COC(=O)C2CCCCC2)c(C)c1	4.87
COc1ccc(Cl)cc1NC(=O)NC1CCCCC1	10.3
COc1ccc2cc(C3(C)NC(=O)NC3=O)ccc2c1 (stereo not shown)	-0.239
Cc1oc(-c2ccccc2F)nc1CN1CCC(C(=O)NCc2ccco2)CC1	-38
Cc1ccc(N2C(=O)NC3(CCCCC3)C2=O)cc1	9.24
CCN(CC(=O)Nc1c(F)cccc1F)C(=O)C1CCN(c2ncnc3sc(C)c(C)c23)CC1	-57.8
CCOC(=O)N1CC(=O)Nc2ccc(Br)cc2C1c1ccccc1 (stereo not shown)	-24.4
CCCCNC(=O)CSc1nc2cc3c(cc2c(=O)n1Cc1ccco1)OCO3	-10.8
Cc1ccc2oc(C(=O)N3CCC(C(N)=O)(N4CCCCC4)CC3)c(C)c2c1	-27
CC1=Nc2ccccc2N=C(NC(=O)/C=C/C(=O)O)C1c1ccccc1 (stereo not shown)	2.53
COCCCn1cnc2c(c1=O)c1nc3ccccc3nc1n2-c1ccccc1	-56.6

SMILES	hERG current change (%, negative = inhibition) at 10uM [%]
Cc1c(C(=O)N2CCCCC2)c(S(=O)(=O)N2CCN(c3ccc(Cl)cc3)CC2)c(C)n1C	-55.7
Cn1c(CCNC(=O)c2ccco2)nc2cc([N+](=O)[O-])ccc21	-26
C=CCOc1c(CNc2ccc(S(N)(=O)=O)cc2)cccc1OC	2.97
CCOc1ccc(NC(=O)CCC(=O)Nc2cc(OC)c(NC(=O)c3ccco3)cc2OC)cc1	10.4
Cc1cc(C)n(CC(O)CN(c2ccccc2)S(=O)(=O)c2ccc3ccccc3c2)n1 (stereo not shown)	-6.13
C=CCn1c(SCC(=O)Nc2ccc3c(c2)OCO3)nnc1-c1ccccc1OC	-7.02
O=C(/C=C/c1ccc(S(=O)(=O)N2CCOCC2)cc1)NCc1ccccc1	-4.31
COc1ccc(CN2CCC(C(=O)Nc3ccc(Oc4cccnc4)cc3)CC2)c(C)c1C	-36.8
COc1cc(OC)c(NC(=O)c2csc(C)c2)cc1Cl	14.2
O=C(Nc1ccc(-n2cnnn2)cc1)C1CCCN1C(=O)NC1CCCCC1 (stereo not shown)	-63.3
O=C(Nc1cc(Cl)ccc1Oc1ccccc1)c1ccccc1F	-4.45
O=C(NCC1CCCO1)C1CCN(C(=O)c2ccc(Cl)cc2)CC1 (stereo not shown)	-1.73
COc1ccc(O)c(/C=N/NC(=O)c2ccc(OCc3cccc(Br)c3)cc2)c1	9.95
O=C(NNC(=O)c1ccncc1)Nc1ccc([N+](=O)[O-])cc1	11.2
O=C(c1cccnc1)N1CCN(c2c(Cl)cccc2[N+](=O)[O-])CC1	-46
CC(C)c1ccc(CN2CCC(Oc3ccc(C(=O)N4CCCC4)cc3)CC2)cc1	-71.6
Cc1ccc(N(C(=O)c2snc(C(N)=O)c2N)C(C(=O)NCC2CCCO2)c2c[nH]c3ccccc23)cc1 (stereo not shown)	-6.36
CCOC(=O)CC(=O)c1cc(OC)c(OC)c(OC)c1	-3.44
COc1ccc(-c2nc3c(Br)c(N)c(Br)cc3o2)cc1	7.14
Cl.Clc1cccc(-c2ccc(CNCc3ccccn3)o2)c1	-16.2
CCC(c1nnnn1Cc1ccc(F)cc1)N(CCCO)Cc1cc2cc3c(cc2[nH]c1=O)OCO3 (stereo not shown)	-17.5
